In general, viability refers to a read-out of living cells in per cent, often relative to untreated cells.

Molecules are shown by their SMILES. Results filed as inconclusive are left out. Values without a mark were called inactive. Active and inactive are the calls of the source. The call rests on the fitted dose curve; in most records, active means well fitted cell-killing curve with a large enough effect; inconclusive means small, poorly fitted or top-dose-only effect, or effect the other way; inactive means no such curve, though single readings can be large or run the other way.

Here are results for 14 compounds from PubChem BioAssay (NCATS).

A short description of experiment [1]: Quantitative High-Throughput drug screen in 47 multiple myeloma cell lines against the NCATS MIPE library collection: LP1_DSMZ cell viability assay (AID 1918982). Further: nearly all actives have a fitted effect of over 35% in size. Further: potency means the concentration at half of the fitted maximal effect. A digest of the protocol: (§1)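 qHTS format: cells plated (500/well), pin-dosed with MIPE 4.0 compounds, kept 48 h at 37 °C. Readout was CellTiter-Glo luminescence, median RLU.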
Experiment [2] in a line: Quantitative High-Throughput drug screen in 47 multiple myeloma cell lines against the NCATS MIPE library collection: OCIMY7_PLB cell viability assay (AID 1918987). Further: nearly all actives have a fitted effect of over 65% in size. Further: potency means the concentration at half of the fitted maximal effect. A digest of the protocol:
as §1

The nature of experiment [3]: Quantitative High-Throughput drug screen in 47 multiple myeloma cell lines against the NCATS MIPE library collection: OCIMY5_PLB cell viability assay (AID 1918988). Further: nearly all actives have a fitted effect of over 65% in size. Further: potency means the concentration at half of the fitted maximal effect. A digest of the protocol:
as §1

Experiment [4] in a line: Quantitative High-Throughput drug screen in 47 multiple myeloma cell lines against the NCATS MIPE library collection: OPM1_PLB cell viability assay (AID 1918989). Further: nearly all actives have a fitted effect of over 40% in size. Further: potency means the concentration at half of the fitted maximal effect. Put shortly:
as §1

The nature of experiment [5]: Quantitative High-Throughput drug screen in 47 multiple myeloma cell lines against the NCATS MIPE library collection: SKMM1_PLB cell viability assay (AID 1919863). Further: nearly all actives have a fitted effect of over 35% in size. Further: potency means the concentration at half of the fitted maximal effect. The conditions noted are these: SKMM1 myeloma viability, CellTiter-Glo ATP, 48 h; viability: active compounds read low. Put shortly: as §1
On the technique in general: In ATP-based viability assays light output follows the ATP content of the culture.

A short description of experiment [6]: Quantitative High-Throughput drug screen in 47 multiple myeloma cell lines against the NCATS MIPE library collection: U266_ATCC cell viability assay (AID 1919864). Further: nearly all actives have a fitted effect of over 35% in size. Further: potency means the concentration at half of the fitted maximal effect. A digest of the protocol:
as §1

A short description of experiment [7]: Quantitative High-Throughput drug screen in 47 multiple myeloma cell lines against the NCATS MIPE library collection: VP6_DJ cell viability assay (AID 1919867). Further: nearly all actives have a fitted effect of over 40% in size. Further: potency means the concentration at half of the fitted maximal effect. A digest of the protocol:
as §1

A short description of experiment [8]: Quantitative High-Throughput drug screen in 47 multiple myeloma cell lines against the NCATS MIPE library collection: UTMC2_PLB cell viability assay (AID 1919868). Further: nearly all actives have a fitted effect of over 55% in size. Further: potency means the concentration at half of the fitted maximal effect. The conditions noted are these: CellTiter-Glo ATP luminescence, 48 h; viability (% of DMSO control): at 45.8 µM (top of the series). A digest of the protocol: as §1
The nature of experiment [9]: Quantitative High-Throughput drug screen in 47 multiple myeloma cell lines against the NCATS MIPE library collection: PE2_PLB cell viability assay (AID 1919869). Further: nearly all actives have a fitted effect of over 35% in size. Further: potency means the concentration at half of the fitted maximal effect. A digest of the protocol: as §1
Experiment [10] can be described thus: Quantitative High-Throughput drug screen in 47 multiple myeloma cell lines against the NCATS MIPE library collection: PCM6_Riken cell viability assay (AID 1919870). Further: nearly all actives have a fitted effect of over 30% in size. Further: potency means the concentration at half of the fitted maximal effect. Put shortly: as §1
Experiment [11] is described as follows: Quantitative High-Throughput drug screen in 47 multiple myeloma cell lines against the NCATS MIPE library collection: RPMI8226_ATCC cell viability assay (AID 1919871). Further: nearly all actives have a fitted effect of over 30% in size. Further: potency means the concentration at half of the fitted maximal effect. Put shortly:
as §1

Experiment [12] can be described thus: Quantitative High-Throughput drug screen in 47 multiple myeloma cell lines against the NCATS MIPE library collection: OPM2_DSMZ cell viability assay (AID 1919872). Further: nearly all actives have a fitted effect of over 30% in size. Further: potency means the concentration at half of the fitted maximal effect. Put shortly:
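CellTiter-Glo luminescence (ATP) after 48 h compound exposure, 37C/5% CO2; 500 cells/well; MIPE 4.0 approved/investigational drugs pinned in; DMSO = 100%, media only = 0% viability.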

The nature of experiment [13]: Quantitative High-Throughput drug screen in 47 multiple myeloma cell lines against the NCATS MIPE library collection: KMS11_JCRBsus cell viability assay (AID 1919873). Further: nearly all actives have a fitted effect of over 50% in size. Further: potency means the concentration at half of the fitted maximal effect. Put shortly: as §1
Experiment [14] can be described thus: Quantitative High-Throughput drug screen in 47 multiple myeloma cell lines against the NCATS MIPE library collection: KMS28BM_JCRB cell viability assay (AID 1919874). Further: nearly all actives have a fitted effect of over 35% in size. Further: potency means the concentration at half of the fitted maximal effect. Put shortly:
as §1

A short description of experiment [15]: Quantitative High-Throughput drug screen in 47 multiple myeloma cell lines against the NCATS MIPE library collection: KMS34_JCRB cell viability assay (AID 1918985). Further: nearly all actives have a fitted effect of over 40% in size. Put shortly: as §1
A short description of experiment [16]: Quantitative High-Throughput drug screen in 47 multiple myeloma cell lines against the NCATS MIPE library collection: XG6_PLB cell viability assay (AID 1919865). Further: nearly all actives have a fitted effect of over 40% in size. Further: potency means the concentration at half of the fitted maximal effect. A digest of the protocol: as §1
A short description of experiment [17]: Quantitative High-Throughput drug screen in 47 multiple myeloma cell lines against the NCATS MIPE library collection: XG1_PLB cell viability assay (AID 1919866). Further: nearly all actives have a fitted effect of over 35% in size. Further: potency means the concentration at half of the fitted maximal effect. A digest of the protocol: as §1
Experiment [18] can be described thus: Quantitative High-Throughput drug screen in 47 multiple myeloma cell lines against the NCATS MIPE library collection: KMS28PE_JCRB cell viability assay (AID 1918983). Further: nearly all actives have a fitted effect of over 35% in size. Further: potency means the concentration at half of the fitted maximal effect. A digest of the protocol: as §1
Experiment [19] is described as follows: Quantitative High-Throughput drug screen in 47 multiple myeloma cell lines against the NCATS MIPE library collection: L363_DSMZ cell viability assay (AID 1918984). Further: nearly all actives have a fitted effect of over 40% in size. Further: potency means the concentration at half of the fitted maximal effect. Put shortly:
as §1

On to `CCOC(=O)C1=C[C@]2(CC)CCCN3CCc4c(n1c1ccccc41)[C@@H]32`, for which the Potency in experiment [1] is 20.9 µM (active); in [2] it was 9.35 µM (active); in [3] it was 13.2 µM (active); in [4], 8.33 µM (active); in [5] it was 26.4 µM (active); in [6], 16.6 µM (active). The Potency was 9.35 µM (active) in experiment [7]; 9.35 µM (active) in experiment [8]; 9.35 µM (active) in experiment [9]; 8.33 µM (active) in experiment [10]; 14.8 µM (active) in experiment [11]; 26.4 µM (active) in experiment [12]. The Potency in [13] and in [14] was 8.33 µM (active) throughout.

As for `O=C(Nc1ccc(F)c(C(F)(F)F)c1)Nc1nnc(-c2ccncc2)s1`, the Potency was 3.72 µM (active) in experiment [1]; 2.35 µM (active) in experiment [3]; 13.2 µM (active) in experiment [4]; 8.33 µM (active) in experiment [5]; 4.18 µM (active) in experiment [7]; 1.87 µM (active) in experiment [10]. Further, the Potency result in experiment [2] was “inactive”.

As to `CCCn1c(=O)c2[nH]c(C34CC5CC3C[C@@H](C5)C4)nc2n(CCC)c1=O`, the results for the Potency in experiment [1] and in experiment [11] were 11.8 µM (active) and 8.33 µM (active), respectively. The Potency result in experiment [4], in experiment [8], in experiment [9], in experiment [12], in experiment [13] and in experiment [14] was “inactive” throughout.

Regarding `O=C(C=Cc1ccc(/C=C/C(=O)Nc2ccc(C3=NCCN3)cc2)cc1)Nc1ccc(C2=NCCN2)cc1`, the Potency entry in [1], in experiment [15], in [16], in experiment [7], in experiment [9] and in [11] was “inactive” in each case. Also, the Potency entry in [13] and in [14] was “inactive” in each case. The viability in [5] was 118%. The Potency in experiment [12] is 0.662 µM (active).

With `CC1(C)SCCN(S(=O)(=O)c2ccc(OCC#CCO)cc2)[C@@H]1C(=O)NO`, the Potency in experiment [1] was 16.6 µM (active); in experiment [2] it was 5.26 µM (active); in experiment [3] it was 5.26 µM (active); in [5], 0.118 µM (active). Also, the Potency result in experiment [4], in experiment [9], in experiment [11], in experiment [12] and in [14] was “inactive” in each case.

As to `CC(C)OC(=O)C1=CN(C(=O)c2ccc(F)c(F)c2)CC(C)(C)c2c1[nH]c1ccccc21`, the Potency result in experiment [1], in experiment [15], in experiment [4], in [17], in experiment [8] and in experiment [9] was “inactive” each time. Also, the Potency entry in experiment [11], in experiment [12] and in experiment [13] was “inactive” throughout. The viability in experiment [5] was 104%. Besides, the Potency in [7] is 1.87 µM (active).

For the compound `Cc1n[nH]c(C)c1Cc1sc2c(c1C(=O)N1C[C@H](O)CO1)c(=O)n(C)c(=O)n2CC(C)C`, the results for the Potency in [18], in [9] and in experiment [13] were 16.6 µM (active), 0.235 µM (active) and 0.0526 µM (active), respectively. For the same compound, the Potency result in [19], in experiment [15], in experiment [7], in [10], in experiment [12] and in [14] was “inactive” each time.

Turning to `O=C(Nc1cccnc1)N1CCC(Cc2cccc(Oc3ccc(C(F)(F)F)cn3)c2)CC1`, the Potency in experiment [18] was 16.6 µM (active); in experiment [19], 4.69 µM (active); in experiment [3] it was 18.7 µM (active); in experiment [4], 18.7 µM (active); in experiment [7], 10.5 µM (active); in experiment [8] it was 14.8 µM (active). The results for the Potency in experiment [9] and in experiment [14] were 16.6 µM (active) and 8.33 µM (active), respectively. Further, in experiment [12], the Potency entry is “inactive”.

For `CC(C)NCC(O)COc1ccc(COCCOC(C)C)cc1` (stereo not given), the Potency result in experiment [1], in experiment [15], in experiment [17], in [8], in experiment [10] and in experiment [11] was “inactive” each time. Besides, in experiment [12], the Potency entry is “inactive”.

Turning to `O=S(=O)(N=Cc1c(O)ccc2ccccc12)c1cccs1`, the Potency result in experiment [1] and in [12] was “inactive” each time. Moreover, the Potency is 7.43 µM (active) in [4], 0.0935 µM (active) in experiment [16] and 18.7 µM (active) in experiment [8].

As for `Cc1csc(NC(=O)c2sc3nc4c(c(C(F)(F)F)c3c2N)CCC4)n1`, the Potency in experiment [1] was 20.9 µM (active); in [2], 2.35 µM (active); in [3], 20.9 µM (active); in experiment [6] it was 7.43 µM (active); in experiment [17], 2.35 µM (active); in experiment [11], 13.2 µM (active). Further, in [14], the Potency is 26.4 µM (active). Besides, the Potency entry in [8], in experiment [9] and in [12] was “inactive” each time.

Turning to `OCCC#Cc1nc(-c2ccc(F)cc2)c(-c2ccncc2)n1CCCc1ccccc1`, the Potency result in experiment [18] and in experiment [6] was “inactive” each time. For the same compound, the Potency in experiment [2] was 5.26 µM (active); in experiment [4] it was 18.7 µM (active); in experiment [17], 18.7 µM (active); in [9] it was 20.9 µM (active). Besides, the viability in [5] was 114%.

With `CCC(=O)N[C@H]1CC[C@H](C(=O)N(C)c2ccc(-c3nc4ccccc4o3)cc2)C1`, the Potency in [18] was 18.7 µM (active); in [2], 8.33 µM (active); in [16] it was 8.33 µM (active); in experiment [17], 6.62 µM (active); in experiment [7], 14.8 µM (active); in experiment [9], 13.2 µM (active). Also, the Potency in experiment [14] was 14.8 µM (active). Besides, the Potency result in [15] and in experiment [12] was “inactive” each time. Moreover, the viability in experiment [5] is 132%.

As to `COc1ccccc1-c1cccc(-c2c(O)c3cc(C#N)c(Cl)cc3[nH]c2=O)c1`, the Potency result in [18], in experiment [15], in experiment [3], in experiment [6], in experiment [11] and in [12] was “inactive” each time. Also, in experiment [5], the viability was 104%. For the same compound, the Potency in experiment [16] was 34 µM (active); in experiment [7] it was 21.5 µM (active).
